The first experiment relates to Aedes aegypti larvae. Description: larval motility relative to same well at 0 h (fraction); higher = more motile (less active compound), active = 0.4 or less. Conditions: 10 µM; 2 h. The procedure:
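MMV Pandemic Response Box compounds were tested at 10 µM (1% v/v DMSO) on Aedes aegypti larvae (18-24 h after hatching, about 10 per well, 96-well plates). Motility was quantified with INVAPP (200-frame movies) at 0, 2 and 24 h. Each well's motility was divided by its own 0 h score, and the median of 3 independent screens is reported.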
On to `CCOc1ccc(C(=O)NCCc2ccccc2)cc1`, for which the larval motility is 1.05 (inactive).

As to `COc1cc(C2C3=C(CC(C)(C)CC3=O)Nc3ccccc3N2C(C)=O)ccc1OCc1ccccc1` (stereo not given), the larval motility was 0.542 (inactive).

With `CNC(=O)C1O[C@@H](n2cnc3c(NCc4cccc(I)c4)nc(Cl)nc32)[C@H](O)[C@@H]1O` (stereo not given in full), the larval motility is 0.688 (inactive).

`Nc1nc(-c2ccccc2)nc2[nH]nc(Nc3ccc(C(F)(F)F)cc3)c12`: the larval motility was 0.791 (inactive).

Take `Nc1cnn(C2OC(CO)C(O)C2O)c(=O)n1` (stereo not given): the larval motility was 1.16 (inactive).

Take `CC(Cc1ccccc1)C(=O)Nc1ccc(Cl)cc1C(=O)O` (stereo not given): the larval motility was 1.32 (inactive).

In the case of `O=C(NCc1cccc2ccccc12)c1cccs1`, the larval motility was 0.689 (inactive).

`CCc1nc(N)nc(N)c1C#CC(C)c1cc(OC)cc(-c2ccncc2)c1` (stereo not given): the larval motility is 0.87 (inactive).

For `CCCNc1ccc(S(=O)(=O)Nc2cc(C)on2)cc1`, the larval motility was 0.414 (inactive).

For `O=S(=O)(NCB(O)O)c1ccc(-c2nnn[nH]2)cc1C(F)(F)F`, the larval motility is 0.999 (inactive).

With `O=C1NC(=O)C(Br)=C1Br`, the larval motility is 0.672 (inactive).

`CCc1ccc(C2CC(C(F)(F)F)n3ncc(C(=O)NCc4ccc(OC)cc4)c3N2)cc1` (stereo not given): the larval motility is 0.923 (inactive).

As to `CN(C/C=C/C#CC(C)(C)C)Cc1cccc2ccccc12`, the larval motility is 0.66 (inactive).

For the molecule `O=[N+]([O-])c1cn2c(n1)OC[C@@H](OCc1ccc(OC(F)(F)F)cc1)C2`, the larval motility is 1.12 (inactive).

For `Nc1cc(N)c2nc(-c3ccccc3)c(Nc3ccc(F)cc3)nc2c1`, the larval motility was 0.877 (inactive).

As for `CC[C@@]1(O)C(=O)OCc2c1cc1n(c2=O)Cc2cc3c(CN(C)C)c(O)ccc3nc2-1`, the larval motility was 0.831 (inactive).

In the case of `CN(C(=O)C1(c2ccc(Cl)cc2)CCC1)c1ccccc1`, the larval motility is 1.1 (inactive).

Take `Cc1cc(CCCOc2c(C)cc(-c3noc(C(F)(F)F)n3)cc2C)on1`: the larval motility is 1.46 (inactive).

For the molecule `CC(Oc1ccc(Cl)cc1Cl)C(=O)NCc1ccc2c(c1)OCO2` (stereo not given), the larval motility is 0.508 (inactive).

On to `COc1cc(NCc2ccc3nc(N)nc(N)c3c2C)cc(OC)c1OC`, for which the larval motility is 0.5 (inactive).

The same experiment, now with this note: 10 µM; 24 h.
With `CCOc1ccc(C(=O)NCCc2ccccc2)cc1`, the larval motility was 0.979 (inactive).

As for `COc1cc(C2C3=C(CC(C)(C)CC3=O)Nc3ccccc3N2C(C)=O)ccc1OCc1ccccc1` (stereo not given), the larval motility was 0.617 (inactive).

On to `CNC(=O)C1O[C@@H](n2cnc3c(NCc4cccc(I)c4)nc(Cl)nc32)[C@H](O)[C@@H]1O` (stereo not given in full), for which the larval motility is 0.817 (inactive).

Turning to `Nc1nc(-c2ccccc2)nc2[nH]nc(Nc3ccc(C(F)(F)F)cc3)c12`, the larval motility is 0.591 (inactive).

Take `Nc1cnn(C2OC(CO)C(O)C2O)c(=O)n1` (stereo not given): the larval motility is 1.33 (inactive).

With `CC(Cc1ccccc1)C(=O)Nc1ccc(Cl)cc1C(=O)O` (stereo not given), the larval motility was 1.05 (inactive).

On to `O=C(NCc1cccc2ccccc12)c1cccs1`, for which the larval motility is 0.669 (inactive).

For `CCc1nc(N)nc(N)c1C#CC(C)c1cc(OC)cc(-c2ccncc2)c1` (stereo not given), the larval motility is 0.417 (inactive).

Regarding `CCCNc1ccc(S(=O)(=O)Nc2cc(C)on2)cc1`, the larval motility was 0.825 (inactive).

In the case of `O=S(=O)(NCB(O)O)c1ccc(-c2nnn[nH]2)cc1C(F)(F)F`, the larval motility was 1.46 (inactive).

As for `O=C1NC(=O)C(Br)=C1Br`, the larval motility is 0.484 (inactive).

For `CCc1ccc(C2CC(C(F)(F)F)n3ncc(C(=O)NCc4ccc(OC)cc4)c3N2)cc1` (stereo not given), the larval motility was 1.29 (inactive).

Take `CN(C/C=C/C#CC(C)(C)C)Cc1cccc2ccccc12`: the larval motility is 0.879 (inactive).

As for `O=[N+]([O-])c1cn2c(n1)OC[C@@H](OCc1ccc(OC(F)(F)F)cc1)C2`, the larval motility is 1.3 (inactive).

`Nc1cc(N)c2nc(-c3ccccc3)c(Nc3ccc(F)cc3)nc2c1`: the larval motility is 0.892 (inactive).

On to `CC[C@@]1(O)C(=O)OCc2c1cc1n(c2=O)Cc2cc3c(CN(C)C)c(O)ccc3nc2-1`, for which the larval motility is 0.876 (inactive).

With `CN(C(=O)C1(c2ccc(Cl)cc2)CCC1)c1ccccc1`, the larval motility was 1.21 (inactive).

For `Cc1cc(CCCOc2c(C)cc(-c3noc(C(F)(F)F)n3)cc2C)on1`, the larval motility was 0.903 (inactive).

Turning to `CC(Oc1ccc(Cl)cc1Cl)C(=O)NCc1ccc2c(c1)OCO2` (stereo not given), the larval motility was 0.902 (inactive).

Take `COc1cc(NCc2ccc3nc(N)nc(N)c3c2C)cc(OC)c1OC`: the larval motility was 0.356 (active).

The values are drawn from the supplement of paper PMC8540655.
